PubChem BioAssay AID2606 (The Scripps Research Institute Molecular Screening Center, 2010)
Out of some 320,000 compounds screened, about 160 (0.05%) were called active. Only a selection was taken, and actives are over-represented in it overall. Unmarked numbers belong to inactive results. Cut-off read from the data, not from the text of the source: active = inhibition above about 38%; inactive = the rest.

Each compound was assayed against Serine protease Rv3671c (Mycobacterium tuberculosis (strain ATCC 25618 / H37Rv)) (UniProt P9WHR9) (assay: Rv3671c serine protease inhibitors, primary screen, biochemical, fluorescence polarization, M. tuberculosis H37Rv (AID 2606;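 note: extracellular domain of Rv3671c used as enzyme; 0% = enzyme with DMSO and 100% = no enzyme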)). Conditions: at 5.96 µM; hits give high values.
Chain of Serine protease Rv3671c (Mycobacterium tuberculosis (strain ATCC 25618 / H37Rv)) (P9WHR9 whole entry, looked up, the tested form may be a part): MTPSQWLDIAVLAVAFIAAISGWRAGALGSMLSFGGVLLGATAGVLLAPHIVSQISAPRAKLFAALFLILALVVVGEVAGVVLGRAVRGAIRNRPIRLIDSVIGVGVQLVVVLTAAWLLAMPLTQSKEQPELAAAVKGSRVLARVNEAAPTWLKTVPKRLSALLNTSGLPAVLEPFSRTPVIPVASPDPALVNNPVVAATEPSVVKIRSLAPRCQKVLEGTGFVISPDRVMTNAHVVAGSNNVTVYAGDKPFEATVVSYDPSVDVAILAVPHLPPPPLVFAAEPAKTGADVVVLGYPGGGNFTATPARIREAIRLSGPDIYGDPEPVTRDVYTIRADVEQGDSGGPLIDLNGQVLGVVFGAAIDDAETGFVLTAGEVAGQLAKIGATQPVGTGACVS

Structure (SMILES)	inhibition
CSCc1ccc(C(=O)Nc2cc(C)cc(C)c2)cc1	6.14%
O=C1Nc2cc(C(=O)N3CCN(c4ccc(F)cc4)CC3)ccc2NC1CSCc1cccc(F)c1 (centres undefined)	-19.6%
NS(=O)(=O)c1ccc(NC(=S)Nc2ccc(Br)c(Cl)c2)cc1	-3.02%
O=C(CCc1nnc2ccc(NCc3ccccc3Cl)nn12)NCC1CCN(C2CCCC2)C1 (centres undefined)	-2.3%
O=C(Nc1ccc(Br)cc1)c1cc(S(=O)(=O)Nc2ccccn2)ccc1Cl	-7.4%
CCN(CC)C(=O)CSc1nnc(-c2cnccn2)n1-c1ccc(C)cc1	-10.7%
COc1ccccc1NC(=S)N1CCN(C(c2ccccc2)c2ccccc2)CC1	-3.52%
O=C(CN(c1cc(C(F)(F)F)ccc1Cl)S(=O)(=O)c1ccccc1)NCc1cccnc1	4.36%
Cc1ccn2c(=O)c(NC(=O)c3cccc4ccccc34)c(C)nc2c1	-5.92%
CCc1nc2ccc(C(=O)N3CCN(c4cccc(Cl)c4)CC3)cc2nc1CC	0.29%
C/C=C/C=C/C(=O)OCC(=O)Nc1ccc(Cl)cc1	-1.55%
O=C(NCc1ccccc1)C1=C[C@@H](c2ccccc2)C[C@@H](OCCCCO)O1	-9.25%
CCNc1nc(N)nc(Oc2ccc(OCC)nn2)n1	1.15%
C/C(=N\NC(=O)c1ccc(CSc2nc(C)cc(C)n2)cc1)C1CCCCC1	-1.11%
O=C1c2ccccc2C(=O)N1CCC(O)C[N+](=O)[O-] (centres undefined)	-0.34%
O=C(NCc1ccccc1)[C@@H]1CSC2c3ccccc3C(=O)N21 (some centres undefined)	5.62%
COc1ccc(O[C@H]2C=C[C@@H](c3ccccc3)O[C@@H]2CO/N=C/C[C@@H]2C=C[C@H](OC(C)=O)[C@@H](COC(C)=O)O2)cc1	-1.84%
COc1cccc(/C=C2\SC(=N)N(c3ccc(F)cc3)C2=O)c1	7.8%
OC(COCc1ccco1)CN1CCN(c2ccccc2)CC1 (centres undefined)	5.86%
C=CCn1c(-c2ccc(Cl)cc2)ccc(C#N)c1=O	-12.4%
COc1cccc(C2SCC(=O)N2c2cccc(C)c2)c1OC (centres undefined)	0.16%
Cc1ccc(OCC(=O)c2cc(C)n(Cc3ccco3)c2C)c([N+](=O)[O-])n1	-2.09%
Cc1cc(O)ccc1NC1=CC(=O)CC(C)(C)C1	-4.53%

Structure (SMILES)	inhibition
c1ccc2[nH]c(-c3nc4ccccc4[nH]3)nc2c1	77.5% (active)
COc1cccc(CNC(=O)Cn2c(=O)oc3cc(S(=O)(=O)N4CCCCC4)ccc32)c1	-26.5%
CC(=O)c1ccc(N2CCN(S(=O)(=O)c3c(C)[nH]c(=O)[nH]c3=O)CC2)cc1	5.45%
CCn1c(C)nc2cc(C(=O)NNS(=O)(=O)c3ccc(C)cc3C)ccc21	-9.72%
CNC(=O)/C(C#N)=C/c1c(F)cccc1Cl	-0.68%
CCOc1ccc(OCC)c(NC(=O)CN(C)S(=O)(=O)c2cccc3nsnc23)c1	4.81%
O=c1[nH]c2ccccc2n2c(-c3ccccc3)nnc12	-13%
O=C(CSc1nnc(-c2ccoc2)o1)N1CCOCC1	6.68%
CCOC(=O)[C@@H]1[C@H]2COc3ccc(Br)cc3[C@H]2N2C(=O)N(c3ccc(C)cc3)C(=O)[C@@]12C	0.17%
C=CCOc1cccc(CNCc2cccnc2)c1	4.49%
C[C@@H](NC(=O)c1nc[nH]c1C(=O)N1CCN(C(=O)OC(C)(C)C)CC1)c1ccccc1	-6.88%
Cc1nc2nc[nH]n2c(=O)c1NC(=O)c1cccc(OCC(C)C)c1	2.66%
CCOc1ncccc1C(=O)OCC(=O)c1c[nH]c2ccccc12	2.18%
C=CC(COCc1ccccc1)N(CC(=O)OC)S(=O)(=O)c1cc(Br)ccc1OC (centres undefined)	0.38%
CCC(=NC1CC(C)(C)NC(C)(C)C1)C1=C(O)CC(C)(C)CC1=O	-1.22%
CCOc1ccc(S(=O)(=O)N(CC(=O)NCC(F)(F)F)Cc2ccco2)cc1	4.73%
CC(=O)N(C)c1ccc(NC(=O)Nc2cccc3ccccc23)cc1	1.7%
COC(C/C=C/C(=O)[C@@H](C)OCc1ccccc1)OC	-4.04%
O=S(=O)(c1cc(Cl)ccc1Cl)N1CCN(Cc2ccco2)CC1	-5.87%
O=S(=O)(NC1CC2CCC1C2)c1ccc(Cl)cc1 (centres undefined)	0.26%
Cc1onc(-c2c(F)cccc2Cl)c1C(=O)N(C)CC(=O)Nc1cccc(F)c1	2.86%
O=[N+]([O-])c1ccc2nc(-c3ccccn3)[nH]c2c1	4.37%
CCCCNC(=O)C1(c2ccc(OC)cc2)CCOCC1	1.73%

Structure (SMILES)	inhibition
CC(C)(COC(=O)Nc1ccccc1)COC(=O)Nc1ccccc1	-8%
C[C@H](NS(=O)(=O)c1ccc(Cl)cc1)C(=O)OCC(=O)N1CCOCC1	3.78%
O=C(CNC(=O)c1ccccc1F)OCC(=O)c1c[nH]c2ccccc12	3.57%
O=C(Nc1nnc(Cc2ccc(Cl)cc2)s1)c1ccncc1	7.51%
Cc1ccc2c(C)c(C(=O)N3CCN(c4ccncc4)CC3)oc2c1C	10.5%
O=C(COC(=O)c1cc(=O)[nH]c2ccccc12)Nc1nc(-c2cccc(Br)c2)cs1	-76%
O=C1c2ccccc2C(=O)N1CCc1nn[nH]n1	-7.39%
CCCCn1c(N)c(N(CCOC)C(=O)c2cccc(S(=O)(=O)N(C)c3ccccc3)c2)c(=O)[nH]c1=O	3.05%
Cn1cnc(S(=O)(=O)Nc2ccc3c(c2)OCCO3)c1	-5.54%
CCC(C)c1ccc(NC(=O)COC(=O)C2CCCC2)cc1 (centres undefined)	-4.19%
O=C(Nc1cc(S(=O)(=O)Nc2ccc(Cl)cc2)ccc1O)c1ccc(F)cc1F	-20%
O=C(COc1ccccc1Cl)N1CCCCCCC1	-10.1%
COCCN(Cc1nc(-c2ccc(C(F)(F)F)cc2)no1)C(C)C	-6.51%
O=S1(=O)CC(NCc2ccccc2)C(Nc2ccc(Cl)cc2)C1 (centres undefined)	-2.48%
Cc1cccc(C)c1NC(=O)N1CC=C(n2c(=O)[nH]c3ccccc32)CC1	1.3%
CCN(C(=O)CSc1nnnn1-c1ccccc1OC)C1CCS(=O)(=O)C1 (centres undefined)	2.72%
O=C(NCc1ccc(Cl)cc1)c1cc2c(nc3sccn32)s1	-4.26%
COc1ccc(C(=O)OC(C)C(=O)NC2CCCC2)cc1S(=O)(=O)N1CCOCC1 (centres undefined)	-4.37%
O=C(O)C1=NN(c2c(F)c(F)cc(F)c2F)C(=O)CC1	-8.71%
CC(=O)Nc1c2c(nn1-c1ccc(C)cc1C)CS(=O)C2 (centres undefined)	-11.2%
COc1ccc(CCNC(=O)C2CC3Cn4c(nc5cc(C)c(C)cc54)C3N2C)cc1 (centres undefined)	-15.6%
C=C1CCC(N(O)c2cc(C)on2)C(=C)CCC2C1CC2(C)C (centres undefined)	-8.68%
CCOc1ccc(CN(C)C(=O)c2ccc(=O)[nH]c2)cc1	0.46%

Structure (SMILES)	inhibition
CC1CCC(CN2CCN=C2N(C)C)CC1 (centres undefined)	-3.89%
CC(C)C(=O)N1CCN(CCN=CC2=C(O)CC(c3ccco3)CC2=O)CC1 (centres undefined)	-4.57%
COc1ccc(NC(=O)C2C3CCC(O3)C2C(=O)O)cc1OC (centres undefined)	-2.75%
CCOc1ccc(S(=O)(=O)N2CCC(c3ccccc3)CC2)cc1C(=O)O	2.59%
COc1ccc(C(=O)c2c3ccc([N+](=O)[O-])cc3[n+]([O-])n2CCCN)cc1	-2.98%
CCOc1ccc(N(CC(=O)Nc2cccc(OC)c2)S(C)(=O)=O)cc1	-3.74%
C/C(=N/NC(=O)CN1CCN(S(=O)(=O)c2ccc(Br)cc2)CC1)c1ccncc1	-1.08%
COC(=O)COc1cccc2c(=O)n(CC(=O)NCc3ccccc3)ccc12	-8.57%
COc1ccccc1OCCNCC(O)COc1cccc2[nH]c3ccccc3c12 (centres undefined)	-3.15%
O=C1CCCN1CCCNC(=S)Nc1ccc(F)c(Cl)c1	-6.09%
COCCOC(=O)c1sc(=S)n(CCOC)c1N	40% (active)
O=C(O)c1ccc2c(=O)n3c(nc2c1)/C(=C/c1ccc(Cl)c([N+](=O)[O-])c1)CC3	8.14%
CC(C)n1c(-c2ccncc2)n[nH]c1=S	-6.36%
CCN(C(=O)Cc1c(C(=O)O)n(CC)c2ccccc12)c1ccccc1C	4.47%
C=CCn1c(=S)[nH]c2scc(-c3ccco3)c2c1=O	6.27%
CCOC(=O)[C@@H]1[C@H]2COc3ccc(Br)cc3[C@H]2N2C(=O)N(c3ccc(Cl)cc3)C(=O)[C@@]12C	-4.24%
O=C(Cn1ccc([N+](=O)[O-])n1)NCc1cccs1	2.31%
CCCN(CCC)S(=O)(=O)c1ccc(C(=O)NNC(=O)c2cc(OC)c(OC)c(OC)c2)cc1	2.22%
Cc1cc(C(=O)OC(C)C(=O)NC2CCCCC2C)c(C)o1 (centres undefined)	-0.91%
O=C(O)C(c1ccccc1)C1(O)CCCCC1 (centres undefined)	8.1%
